Pol beta inh: qHTS Assay for Inhibitors of DNA Polymerase Beta | P06746 | Pol beta primer extension/strand displacement, fluorescence kinetic | 1.3% of 340,000 active | Potency, µM (titrated, usually from 114 µM), for inactives: at the highest dose activity change, negative = inhibition, most hits filed as inhibitors; further: on the % scale 0 is the no-effect control and ±100 the full control effect
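Homogeneous kinetic assay of primer extension and strand displacement by 10 nM Pol beta, preincubated 15 min at room temperature with compound before 50 nM substrate (final) was added. Read at 0 and 10 min; four-parameter Hill fit.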
POLK inh: qHTS for Inhibitors of Polymerase Kappa; purified Pol kappa, fluorescent DNA synthesis assay, 10 min; Potency, µM (highest dose often 107 µM), without a hit: at the top dose activity, negative = inhibition, most hits filed as inhibitors; 0.53% of 400,000 active; further: on the % scale 0 is the no-effect control and ±100 the full control effect
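Inhibition of 10 nM Pol kappa is measured by a fluorescent read-out at 0 and 10 min following addition of 50 nM substrate (final), with a 15-min room-temperature compound preincubation.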
Pol iota inh: qHTS for Inhibitors of Polymerase Iota; Potency, µM (top dose mostly 115 µM), inactives show at the highest dose activity, negative = inhibition, usual class: inhibitors; AID 588590, 2011; 1% of 390,000 active; Pol iota fluorescent replication assay, 10 min
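Fluorescent replication assay read twice, at 0 min and 10 min after adding 50 nM (final) substrate. Enzyme (10 nM) and compounds were first incubated 15 min at room temperature; enzyme-free buffer wells were negative controls.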
FEN1 inhibitor: qHTS Assay for the Inhibitors of Human Flap endonuclease 1 (FEN1). 0.35% of 390,000 active. Potency, µM (series often up to 114 µM), for the others: at the highest dose activity change, negative = inhibition, hits mostly inhibitors. AID 588795, 2011. Recombinant FEN1 flap cleavage, fluorescence, 15 min. P39748; further: on the % scale 0 is the no-effect control and ±100 the full control effect; nearly all actives have a fitted effect of over 65% in size
Target sequence (P39748 whole entry, looked up): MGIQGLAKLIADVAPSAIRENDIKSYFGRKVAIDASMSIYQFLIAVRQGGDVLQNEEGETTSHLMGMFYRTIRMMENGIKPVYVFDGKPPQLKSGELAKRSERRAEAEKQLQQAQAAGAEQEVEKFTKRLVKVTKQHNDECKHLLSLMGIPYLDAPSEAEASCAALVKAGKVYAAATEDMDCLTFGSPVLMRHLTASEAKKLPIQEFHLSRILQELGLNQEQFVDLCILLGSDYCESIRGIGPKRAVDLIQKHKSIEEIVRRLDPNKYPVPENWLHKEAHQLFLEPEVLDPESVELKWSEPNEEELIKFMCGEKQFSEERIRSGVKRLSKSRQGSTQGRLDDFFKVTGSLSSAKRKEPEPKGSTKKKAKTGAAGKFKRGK
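Enzyme 10 nM, 15 min RT preincubation with compound; start with substrate 50 nM final; reads at 0 and 15 min; qHTS titration, four-parameter Hill fit.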
TDP1 block: qHTS Assay for Inhibitors of Tyrosyl-DNA Phosphodiesterase (TDP1); Tyrosyl-DNA phosphodiesterase 1 (Homo sapiens), Q9NUW8; AID 485290, 2010; recombinant TDP1, AlphaScreen DNA substrate cleavage; Potency, µM (titrated, usually from 130 µM), inactives show at the highest dose activity change, negative = inhibition, usual class: inhibitors; 0.28% of 350,000 active; further: on the % scale 0 is the no-effect control and ±100 the full control effect; nearly all actives have a fitted effect of over 40% in size
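Enzyme-compound mixtures sat 15 min at room temperature, followed by a 5 min reaction with 15 nM final substrate and 10 min with AlphaScreen beads. Recombinant human Tdp1 was used at 1 nM final.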
Pol eta inh: qHTS for Inhibitors of Polymerase Eta; DNA polymerase eta (Homo sapiens), Q9Y253; recombinant Pol eta, fluorescent DNA replication assay; Potency, µM (highest dose often 114 µM), without a hit: at the highest dose activity change, negative = inhibition, hits mostly inhibitors; 1.2% of 390,000 active; further: on the % scale 0 is the no-effect control and ±100 the full control effect
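Pol eta (10 nM) was preincubated with compounds for 15 min at room temperature, after which fluorescent replication substrate (50 nM final) was added to start the reaction. Fluorescence was read kinetically at 0 and 10 min.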
Active calls of the source: *; ? = inconclusive; / = no result shown; ! = not active in a repeat; [ ] = remark or other dose. Shown are actives, neighbours in structure and some others; about 2.4% of the full set was active somewhere. The call rests on the fitted dose curve; in most records, active means well fitted curve in the direction sought with a large enough effect; inconclusive means small, poorly fitted or top-dose-only effect, or another doubt; inactive means no such curve, though single readings can be large; an effect the other way counts as inactive or inconclusive. Potency means the concentration at half of the fitted maximal effect.

SMILES	Pol beta inh	POLK inh	Pol iota inh	FEN1 inhibitor	TDP1 block	Pol eta inh
C/C(CC(=O)Nc1cc(C)ccn1)=N\NC(=O)c1ccncc1	3%	-14%	48%	14%	6%	9%
O=C(Nc1cc(C(F)(F)F)cc(C(F)(F)F)c1)c1cccn(Cc2ccccc2Cl)c1=O	-14%	-8%[60.1 µM]	8%	-2%	-5%	-14%
O=C(O)c1cccc(Cl)c1	/	/	/	/	6%	/
NC1C=CC=C(C(=O)O)C1 (stereo not drawn)	20%[57.1 µM]	?	6%[58.9 µM]	3%	4µM*!	?
COc1ccc(N2C(=O)NC(=O)/C(=C\c3cn(CC(=O)N4CCOCC4)c4ccccc34)C2=O)c(OC)c1	-18%	4%	13µM*	?	/	0%
C[C@H](CCC(=O)O)[C@H]1CC[C@@H]2[C@H]3[C@@H](CC[C@@]21C)[C@]1(C)CC[C@H](O)C[C@@H]1C[C@@H]3O	/	-6%[12 µM]	/	/	7%[56.1 µM]	/
C=C1CCC(O)C/C1=C/C=C1\CCC[C@]2(C)[C@@H]([C@H](C)CCCC(C)C)CC[C@@H]12 (stereo partly drawn)	/	5%[60.1 µM]	/	/	11%	/
Cc1cc(C(C#N)c2ccc(Cl)cc2)c(Cl)cc1NC(=O)c1cc(I)cc(I)c1O (stereo not drawn)	/	?	?	28µM*	18%	50µM*
Oc1ccc(/C=N/NP(=S)(c2ccccc2)c2ccccc2)c(O)c1O	14µM*	-40%	?	?	7%	?
O=c1c(O)c(-c2ccc(O)c(O)c2)oc2c(O)c(O)cc(O)c12	/	1.1µM*	/	/	-7%[56.1 µM]	/
O=C(O)c1cc(O)c(O)c(O)c1	/	10µM*!	/	/	?	/
COCCNC(=O)Cn1cc(/C=C2\C(=O)NC(=O)N(c3cccc(C)c3C)C2=O)c2ccccc21	-18%	4%	130%	1%	/	-12%
C[CH2][Hg][S]c1ccccc1C(=O)O	/	-17%	?	22µM*	15%	-12%
COCCNC(=O)Cn1cc(/C=C2\C(=O)NC(=O)N(c3ccccc3F)C2=O)c2ccccc21	3%	8%	20µM*	-2%	/	-7%
O=C(O)c1[nH]n(-c2ccc(S(=O)(=O)O)cc2)c(=O)c1N=Nc1ccc(S(=O)(=O)O)cc1	/	-30%	?	-17%	/	/
Clc1ccc(C(c2ccccc2Cl)C(Cl)(Cl)Cl)cc1 (stereo not drawn)	/	/	/	/	-1%	/
COC(=O)c1ccc(N=C(c2ccccc2)c2c(O)n(C)c(=O)n(C)c2=O)cc1	10%	-15%	32µM*	2%	/	0%
COC(=O)Cn1cc(/C=C2\C(=O)NC(=O)N(c3ccc(OC)cc3)C2=O)c2ccccc21	31%	9%	?	-2%	/	-18%
Cc1ccc(NP(=O)(Oc2ccccc2F)Oc2ccccc2F)cc1C	-17%	?	89µM*	-34%	1%	-17%
C=CCOc1ccc(CC2C(=O)N(C)C(=O)N(C)C2=O)cc1	?	-16%	?	3%	-1%	16µM*
C/C=C(/C)C(=O)O[C@H]1C(C)=C2C([C@@H]1OC(=O)CCCCCCC)[C@@](C)(OC(C)=O)C[C@@H](OC(=O)CCC)[C@@]1(O)[C@H]2OC(=O)[C@@]1(C)O (stereo partly drawn)	?	/	?	/	13%[56.1 µM]	?
CCCCn1c(NC(=O)c2ccco2)c(C(=O)OCC)c2nc3ccccc3nc21	20%	-5%	84%	2%	-4%	?
COc1cc([C@@H]2c3cc4c(cc3[C@H](O)[C@H]3COC(=O)[C@@H]23)OCO4)cc(OC)c1OC	/	9%	?	5%	0%	/
Cc1cccc(N(C)S(=O)(=O)c2cc(-c3cnc(C4CC4)o3)ccc2C)c1	-19%	2%[60.1 µM]	?	-24%	1%	/
O=C(O)c1ccccc1-c1c2cc(Br)c(=O)cc-2oc2[c]([Hg])c(O)c(Br)cc12	/	16µM*	/	/	25%	/
SMILES	Pol beta inh	POLK inh	Pol iota inh	FEN1 inhibitor	TDP1 block	Pol eta inh
CCCOC(=O)Nc1ccc([As](=O)(O)O)cc1NC(=O)OCCC	0%	-13%	17%	15%	/	5%
CNCCc1ccc(O)c(O)c1	0%[57.1 µM]	?	89µM*	/	9%[56.1 µM]	-6%[57.1 µM]
CCCCn1c(NS(=O)(=O)c2ccc(C)cc2)c(C(=O)OCC)c2nc3ccccc3nc21	10%	-1%	2.5µM*	-17%	3%	-7%
Cc1ccc(S(=O)(=O)N2CCN(Cc3ccsc3)CC2)cc1	0%	-12%	37%	0%	7%	?
CCOC(=O)Nc1ccc(NCc2ccc(F)cc2)nc1N	1%[57.1 µM]	-9%[60.1 µM]	4µM*	?	17%[56.1 µM]	28µM*
COc1cccc2c1C(=O)c1c(O)c3c(c(O)c1C2=O)C[C@@](O)(C(=O)CO)C[C@@H]3O[C@H]1C[C@H](N)[C@H](OC2CCCCO2)[C@H](C)O1 (stereo partly drawn)	/	10µM*	?	18µM*	/	/
Cc1ccc2cc3c(ccc4ccccc43)c3c2c1CC3	/	-5%[19.4 µM]	/	/	-1%	/
CC(N)C(=O)NCC(=O)NC1CSSCC(C(=O)O)NC(=O)C(CO)NC(=O)C(C(C)O)NC(=O)C(Cc2ccccc2)NC(=O)C(C(C)O)NC(=O)C(CCCCN)NC(=O)C(Cc2c[nH]c3ccccc23)NC(=O)C(Cc2ccccc2)NC(=O)C(Cc2ccccc2)NC(=O)C(CC(N)=O)NC(=O)C(CCCCN)NC1=O (stereo not drawn)	/	1%[19.4 µM]	/	/	/	/
[O]=[Cr](=[O])([OH])[O][Cr](=[O])(=[O])[OH]	/	-18%[60.1 µM]	/	/	6.3µM*!	/
CC(C)C[C@H]1CNC(=S)N1CC1CCN(CC2CCC(C(C)(C)C)CC2)CC1 (stereo partly drawn)	/	7%	7%	?	/	-20%
O=C(O)c1ccccc1SSc1ccccc1C(=O)O	?	-11%	?	-4%	/	-8%
O=C(Nc1cc(C(F)(F)F)cc(C(F)(F)F)c1)c1cc(Cl)ccc1O	/	30µM*!	/	/	0%	/
Cc1cccc(C)c1[N+](=O)[O-]	/	/	/	/	19%	/
Cc1[nH]n(-c2ccccc2)c(=O)c1C(c1cccc([N+](=O)[O-])c1O)c1c(C)[nH]n(-c2ccccc2)c1=O	0%	-12%	0.28µM*	-13%	-2%	-21%
COc1ccc(-c2nn3c(=O)cc(CN4CCN(S(=O)(=O)c5ccc(C)cc5)CC4)nc3s2)cc1	3%	-3%[60.1 µM]	57%	1%	0%	-12%

Source: PubChem
